In PubChem BioAssay (Tox21) one finds Potency and activity change, negative = inhibition data, which are given here for 30 molecules.

“And” between values parts separate entries of the source, which are not always exact repeats. Equal entries are not always repeated. Inconclusive results are not listed. Where a call stands in place of a potency, no number is given. The source made the active and inactive calls. The call rests on the fitted dose curve; in most records, active means well fitted curve in the direction sought with a large enough effect in the repeat runs; inconclusive means weak or mixed curves; inactive means no such curve, though single readings can be large; an effect the other way counts as inactive or inconclusive.
Further: nearly all actives have a fitted effect of over 50% in size.
Potency means the concentration at half of the fitted maximal effect.

One test deals with Voltage-gated inwardly rectifying potassium channel KCNH2 (Homo sapiens) (UniProt Q12809). Briefly: Human Ether-a-go-go-Related Gene (hERG) channel small molecule antagonists: fluorescence cell-based qHTS assay (AID 1671200).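 On activity change, negative = inhibition: hERG-expressing U2OS cells given a thallium stimulus after FluxOR II dye loading.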 The following applies: hERG-U2OS cells, FluxOR thallium flux fluorescence; series mostly up to 76.8 µM. An outline of the steps: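 U2OS cells expressing the channel were plated at 1000 cells/well, incubated overnight at 37 C, then loaded with FluxOR II thallium-sensitive dye for 1 h at room temperature in the dark, with a further 10 min at room temperature before stimulation.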
Sequence of Voltage-gated inwardly rectifying potassium channel KCNH2 (Homo sapiens) (Q12809 whole entry, looked up): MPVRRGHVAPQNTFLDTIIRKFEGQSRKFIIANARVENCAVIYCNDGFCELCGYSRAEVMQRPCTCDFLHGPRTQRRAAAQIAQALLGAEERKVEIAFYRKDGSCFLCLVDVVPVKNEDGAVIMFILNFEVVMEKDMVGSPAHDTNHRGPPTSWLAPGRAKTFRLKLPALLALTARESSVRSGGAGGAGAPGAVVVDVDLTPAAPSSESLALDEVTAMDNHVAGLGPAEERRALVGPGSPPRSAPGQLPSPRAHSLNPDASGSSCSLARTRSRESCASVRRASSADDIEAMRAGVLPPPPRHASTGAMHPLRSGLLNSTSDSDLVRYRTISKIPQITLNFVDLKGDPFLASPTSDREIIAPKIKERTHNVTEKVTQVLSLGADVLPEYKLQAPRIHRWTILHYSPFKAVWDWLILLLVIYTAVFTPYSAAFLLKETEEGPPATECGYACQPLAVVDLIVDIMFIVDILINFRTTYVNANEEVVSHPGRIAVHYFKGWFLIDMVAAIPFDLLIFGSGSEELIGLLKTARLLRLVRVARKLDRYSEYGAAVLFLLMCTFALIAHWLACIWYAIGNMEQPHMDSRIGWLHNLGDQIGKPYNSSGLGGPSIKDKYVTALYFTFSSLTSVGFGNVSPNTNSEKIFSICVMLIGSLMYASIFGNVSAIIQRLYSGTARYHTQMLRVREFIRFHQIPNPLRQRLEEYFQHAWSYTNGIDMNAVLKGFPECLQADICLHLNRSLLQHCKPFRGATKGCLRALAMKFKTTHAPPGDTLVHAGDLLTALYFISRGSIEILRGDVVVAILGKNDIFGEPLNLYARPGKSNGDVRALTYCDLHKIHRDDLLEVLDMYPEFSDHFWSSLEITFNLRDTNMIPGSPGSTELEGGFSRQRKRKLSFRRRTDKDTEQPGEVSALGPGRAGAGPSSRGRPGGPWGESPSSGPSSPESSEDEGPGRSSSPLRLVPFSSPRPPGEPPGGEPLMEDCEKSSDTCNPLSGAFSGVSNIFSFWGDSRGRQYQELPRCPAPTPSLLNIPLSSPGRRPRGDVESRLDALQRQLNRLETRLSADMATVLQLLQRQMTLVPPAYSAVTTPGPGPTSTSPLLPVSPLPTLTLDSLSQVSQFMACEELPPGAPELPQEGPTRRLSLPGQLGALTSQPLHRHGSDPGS
In general terms: hERG is a cardiac potassium channel; its block is linked to QT prolongation.
Consider `C(=C/c1ccccc1)/c1ccccc1`, for which the Potency result was “inactive”.
Same read-out and setting: the entry for `Cc1nc(Nc2ncc(C(=O)Nc3c(C)cccc3Cl)s2)cc(N2CCN(CCO)CC2)n1` is “inactive”; for `c1cc[nH]c1` it is “inactive”.
Still for that read-out and setting: in the case of `NCCCCCCNCCCCCCN` it was “inactive”; in that of `CCN=C1C=CC(=C(c2ccc(N(CC)CC)cc2)c2ccc(N(CC)CC)cc2)c2ccccc21`, 0.345 µM (active).
Still for that read-out and setting: in the case of `CCCCOC(=O)C(C)CC` (stereo not given) it was “inactive”.
On to `O=C[C@H](O)[C@H](O)[C@H](O)CO`, for which the Potency result is “inactive”.
Turning to `O=S(O)O`, the activity change, negative = inhibition is 4.11% [at 15.8 µM] (inactive).
In the case of `CN(C)c1ccc(N=Nc2ccccc2C(=O)O)cc1`, the Potency result is “inactive”.
On to `CCCCCCOc1ccc(O)cc1`, for which the Potency result was “inactive”.
Still for that read-out and setting: the entry for `COc1cccc(O)c1` is “inactive”; for `COc1cccc(CCc2ccccc2OCC(CN(C)C)OC(=O)CCC(=O)O)c1` (stereo not given) it is “inactive”.
Consider `CC1=C(/C=C/C(C)=C/C=C/C(C)=C/C(=O)Nc2ccc(O)cc2)C(C)(C)CCC1`, for which the Potency result is “inactive”.
For `O=C1Nc2ccc(Cl)cc2[C@@](C#CC2CC2)(C(F)(F)F)O1`, the Potency entry was “inactive”.
As for `CC1CCCCC1`, the Potency entry was “inactive”.

The target in a further test is Cytochrome P450 3A4 (Homo sapiens) (UniProt P08684). The test can be described thus: Cytochrome P450 Family 3 Subfamily A Member 4 (CYP3A4) small molecule antagonists: luciferase reporter qHTS assay (AID 1671201). The following applies: P450-Glo CYP3A4 enzyme, luciferin luminescence, 1 h; series mostly up to 115 µM. Summed up: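 P450-Glo CYP3A4 system with proluciferin substrate; compounds preincubated 10 min RT with enzyme-substrate mix, then NADPH regeneration added for 1 h RT. Detection reagent 20 min, luminescence read as relative luminescence units.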
Sequence of Cytochrome P450 3A4 (Homo sapiens) (P08684 whole entry, looked up): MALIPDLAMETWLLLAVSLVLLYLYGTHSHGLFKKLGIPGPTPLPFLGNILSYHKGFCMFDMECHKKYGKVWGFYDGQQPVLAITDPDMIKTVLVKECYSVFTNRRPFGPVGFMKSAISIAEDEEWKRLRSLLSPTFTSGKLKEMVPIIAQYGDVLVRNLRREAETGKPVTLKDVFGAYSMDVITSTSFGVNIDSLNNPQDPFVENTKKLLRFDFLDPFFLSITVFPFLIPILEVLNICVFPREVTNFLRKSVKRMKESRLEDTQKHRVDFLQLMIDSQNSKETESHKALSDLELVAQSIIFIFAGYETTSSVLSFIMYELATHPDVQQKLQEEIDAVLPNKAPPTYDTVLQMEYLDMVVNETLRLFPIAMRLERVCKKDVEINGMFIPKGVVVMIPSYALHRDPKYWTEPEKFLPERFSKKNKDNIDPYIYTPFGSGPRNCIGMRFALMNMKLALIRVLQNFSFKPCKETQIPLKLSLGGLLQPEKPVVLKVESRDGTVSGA
(In general: A reporter such as luciferase makes a cellular process visible.)
Regarding `N[C@@H](CSSC[C@H](N)C(=O)O)C(=O)O`, the activity change, negative = inhibition was 5.27% [at 0.435 µM] (inactive).
As for `Clc1cc(Cl)c(-c2c(Cl)c(Cl)cc(Cl)c2Cl)cc1Cl`, the Potency entry is “inactive”.
For `CCCCCCCCCCCCOC(=O)c1cc(O)c(O)c(O)c1`, the Potency is 17.8 µM (active) and 20 µM (active).
Turning to `CCCC(C)CCC(C)=O` (stereo not given), the Potency result was “inactive”.
With `C=C1C(C)(C)[C@@]2(Cl)C(Cl)[C@]1(Cl)C(Cl)(Cl)C2(Cl)Cl` (stereo not given in full), the Potency was 0.985 µM (active).
In the case of `CCCCCCC(C)OC(=O)COc1nc(F)c(Cl)c(N)c1Cl` (stereo not given), the Potency was 7.96 µM (active).
As to `c1cc(OCC2CO2)cc(OCC2CO2)c1` (stereo not given), the Potency was 35.3 µM (active).
On the same count and under the same terms, the entry for `COc1ccccc1C=O` is “inactive”; for `Brc1ccccc1-c1ccccc1` it is “inactive”.
Take `COC(=O)NCCC[Si](OC)(OC)OC`: the Potency is 28.3 µM (active).
On the same count and under the same terms, in the case of `O=C1OC(=O)c2cccc3cccc1c23` it was “inactive”; in that of `CCN(CC)CCNc1ccc(CO)c2sc3ccccc3c(=O)c12`, “inactive”; in that of `CC(=O)OC(OC(C)=O)c1ccc([N+](=O)[O-])o1`, “inactive”.
Regarding `Cc1cc(Nc2ccc(O)cc2)ccc1N`, the Potency was 7.93 µM (active).
On the same count and under the same terms, the entry for `C(=C/c1ccccc1)/c1ccccc1` is “inactive”.
For `c1cc[nH]c1`, the Potency result is “inactive”.
Turning to `CCCCOc1ccc(C(=O)CCN2CCCCC2)cc1`, the Potency entry was “inactive”.
`NCCCCCCNCCCCCCN`: the Potency is 3.5 µM (active).
For the molecule `CCN=C1C=CC(=C(c2ccc(N(CC)CC)cc2)c2ccc(N(CC)CC)cc2)c2ccccc21`, the Potency was 8.88 µM (active).
As to `CCCCOC(=O)C(C)CC` (stereo not given), the Potency result is “inactive”.
Still for that read-out and setting: in the case of `O=C[C@H](O)[C@H](O)[C@H](O)CO` it was “inactive”; in that of `CN(C)c1ccc(N=Nc2ccccc2C(=O)O)cc1`, “inactive”.
Same read-out and setting: in the case of `COc1cccc(O)c1` it was “inactive”; in that of `O=C1Nc2ccc(Cl)cc2[C@@](C#CC2CC2)(C(F)(F)F)O1`, “inactive”.
On the same count and under the same terms, the entry for `CC1CCCCC1` is “inactive”.
